Records with an inconclusive call do not appear. Entries that show only a call come without a potency. The source made the active and inactive calls. Calls come from the whole dose curve; as a rule, active = well fitted inhibition curve with a large enough effect; inconclusive = small, poorly fitted or top-dose-only effect; inactive = no such curve, though single readings can be large or run the other way.
Potency is the fitted concentration of half-maximal effect.

Sequence of Rap guanine nucleotide exchange factor 3 (Homo sapiens) (O95398 whole entry, looked up): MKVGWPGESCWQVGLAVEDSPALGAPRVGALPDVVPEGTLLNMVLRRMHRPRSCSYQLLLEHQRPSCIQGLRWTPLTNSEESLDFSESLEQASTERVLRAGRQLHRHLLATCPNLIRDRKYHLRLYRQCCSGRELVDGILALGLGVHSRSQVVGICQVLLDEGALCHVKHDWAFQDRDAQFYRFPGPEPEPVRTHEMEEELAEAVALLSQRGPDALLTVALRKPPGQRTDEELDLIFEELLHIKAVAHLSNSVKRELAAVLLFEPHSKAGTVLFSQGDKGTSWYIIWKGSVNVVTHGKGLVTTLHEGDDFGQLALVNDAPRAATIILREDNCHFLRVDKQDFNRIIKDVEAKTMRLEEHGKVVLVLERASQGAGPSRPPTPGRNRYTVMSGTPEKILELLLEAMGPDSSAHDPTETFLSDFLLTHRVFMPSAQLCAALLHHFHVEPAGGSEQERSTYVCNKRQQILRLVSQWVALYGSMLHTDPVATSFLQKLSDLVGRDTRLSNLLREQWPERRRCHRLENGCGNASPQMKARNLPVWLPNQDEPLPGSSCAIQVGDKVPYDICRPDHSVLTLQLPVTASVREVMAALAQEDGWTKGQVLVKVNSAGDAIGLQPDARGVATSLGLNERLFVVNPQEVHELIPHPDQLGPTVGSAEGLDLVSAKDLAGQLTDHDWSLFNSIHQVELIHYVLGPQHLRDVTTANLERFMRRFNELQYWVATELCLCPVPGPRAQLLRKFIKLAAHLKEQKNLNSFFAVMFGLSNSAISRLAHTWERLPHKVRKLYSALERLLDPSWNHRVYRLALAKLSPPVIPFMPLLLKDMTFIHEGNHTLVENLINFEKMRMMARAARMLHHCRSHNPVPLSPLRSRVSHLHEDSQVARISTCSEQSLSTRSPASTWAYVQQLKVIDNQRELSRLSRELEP

The target of this experiment is Rap guanine nucleotide exchange factor 3 (Homo sapiens) (UniProt O95398). Description: Confirmatory qHTS for antagonist of cAMP-regulated guanine nucleotide exchange factor 3 (EPAC1) (AID 1645880). Note: nearly all actives have a fitted effect of over 55% in size. To be noted: EPAC1 Rap1B-BODIPY-GDP exchange, fluorescence; activity, negative = inhibition: at 115 µM (top of the series). The procedure, abridged:
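Nucleotide exchange uses 100 nM EPAC1, 250 nM RAP1B-BODIPY-GDP and 50 uM GDP, with compounds in a concentration-titration series. After 5 min at room temperature, fluorescence (480 nm ex/540 nm em) is read every 5 min for 30 min. Data are normalized to control ATA and DMSO.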
(In general: Quantitative high-throughput screening tests each substance at several concentrations.)
On to `OC(c1ccc2ccccc2n1)c1c(Cl)cccc1Cl` (stereo not given), for which the Potency result was “inactive”. Then `COC(=O)C1=C(C)N(c2ccc(OC)cc2)C(C)=C(C(=O)OC)C1c1ccccc1`, with “inactive”.

As to `C=CCN1C(=O)/C(=C/C=C2/N(CC)c3ccc(S(=O)(=O)N(C)C)cc3N2CC)SC1=S`, the Potency entry is “inactive”. Turning to `Cc1ccccc1SCC(=O)Nc1cc(C(F)(F)F)ccc1N1CCOCC1`, the Potency result was “inactive”. As for `CCOc1cc(-c2ccc(OC(=O)c3ccc(OC)cc3)c(OC)c2)cc(=O)c2c(C)oc(C)c12`, the Potency was 75.7 µM (active). Then `COc1cc(NC(=O)CCNC(=O)Cn2ccc3ccccc3c2=O)cc(OC)c1OC`, with “inactive”; and `CCN(CC)CC#CCOC(c1ccccc1)c1ccccc1`, with “inactive”. Then `CCn1nc(C)c(C(=O)Nc2cc(Oc3ccc(Cl)cc3)cc([N+](=O)[O-])c2)c1C`, with “inactive”. Regarding `CCOc1cc(CNc2ccc(O)cc2)ccc1OCc1ccc(Cl)cc1`, the Potency is 84.9 µM (active). Consider `Cc1ccc2nc(SCC(=O)c3c(N)n(C4CC4)c(=O)[nH]c3=O)[nH]c2c1`, for which the Potency result is “inactive”. Then `CCN(C(=O)c1sc2cc(OC)ccc2c1Cl)c1ccccc1`, with “inactive”. Then `Cc1ccc(NC(=O)N2CC3CCCN3c3ccccc32)cc1Cl` (stereo not given), with “inactive”; and `COc1cc(SC)ccc1C(=O)NC1CCCc2ccccc21` (stereo not given), with “inactive”.

With `Cc1ccc(CNC(=O)CN(c2cc(C)cc(C)c2)S(=O)(=O)c2c(C)[nH]c(=O)[nH]c2=O)cc1`, the Potency result is “inactive”. For the compound `CC(=O)c1cccc(NC(=O)Cn2cc(C(=O)c3cccc(Cl)c3)c(=O)c3ccc(C)nc32)c1`, the Potency entry is “inactive”. Then `O=C(Nc1ccccc1OCc1ccccc1)c1ccccc1Br`, with “inactive”; and `CCCc1nn2c(=O)cc(COC(=O)c3ccc(NC(=O)COc4ccccc4F)cc3)nc2s1`, with “inactive”. Then `O=C1/C(=C\c2cccc(O)c2O)SC(=S)N1Cc1ccccc1`, with 75.7 µM (active).

As for `COc1ccc(C(NC(=O)c2cc(OC)ccc2OC)c2ccccc2)cc1` (stereo not given), the Potency entry is “inactive”.

For `Cc1cccc(Cn2c(-c3cccs3)nc3ccccc32)c1`, the Potency result is “inactive”.

`CC(=O)C1=CCC(c2cccc(Cl)c2)N(S(=O)(=O)c2ccc(C)cc2)C1` (stereo not given): the Potency entry is “inactive”.

Take `O=S(=O)(c1ccc(Br)c2ccccc12)N1CCCC1`: the Potency entry is “inactive”. Then `Cc1ccc(-c2noc(-c3nnn(CC(=O)Nc4cc(Cl)ccc4C)c3N)n2)cc1`, with “inactive”; and `COc1ccc(-c2nc3ccccc3n2Cc2ccccc2)cc1`, with “inactive”. Then `COC(=O)c1cc2sccc2n1Cc1ccccc1`, with “inactive”.

Turning to `CCN(CC)CCOC(=O)c1ccc(NC(=O)c2nn(-c3ccc(C)cc3)c(=O)c3c2c2ccccc2n3C)cc1`, the Potency was 42.6 µM (active). Then `O=C1CSC(c2ccc(Cl)cc2Cl)N1c1ccccn1` (stereo not given), with “inactive”; and `OCCCCC#Cc1c(-c2ccsc2)sc2ccccc12`, with “inactive”; and `COC(=O)c1c(NC(=O)c2ccc(S(=O)(=O)N3CCCCC3C)cc2)sc2c1CCN(C(C)C)C2` (stereo not given), with “inactive”. `COc1ccc(Br)cc1CN(C)CC(=O)Nc1c(Cl)cccc1Cl`: the Potency entry was “inactive”. With `O=C(O)CSCC(=O)N(Cc1ccccc1)c1nc(-c2ccccc2)c(-c2ccccc2)s1`, the Potency is 67.5 µM (active). Then `Nc1ncnc2c1nc(Sc1ccc(Cl)cc1)n2[C@@H]1O[C@@H]2COP(=O)(O)O[C@H]2[C@H]1O`, with 0.213 µM (active); and `COCc1ccccc1C1=CC(=O)C[C@H](c2ccc(F)cc2)C1`, with “inactive”; and `Cc1cc(C)c(S(=O)(=O)N(C)c2ccccc2)c(C)c1`, with “inactive”. Then `COc1ccc(C(=O)Nc2ccc(NC(=O)c3cccs3)cc2)cc1OC`, with “inactive”; and `COc1cc(/C=N/NC(=O)c2cc(O)cc(O)c2)ccc1OC(=O)c1ccccc1`, with 33.8 µM (active); and `COc1ccc(C(=O)c2oc3ccccc3c2NC(=O)c2cc(=O)c3ccc(C)cc3o2)cc1Cl`, with “inactive”. Then `O=C(N/N=C\c1c(O)ccc2ccccc12)c1ccc(S(=O)(=O)N2CCCCC2)cc1`, with “inactive”; and `CCOc1ccccc1NC(=O)c1ccccc1-c1ccccc1`, with “inactive”; and `COc1ccc(NC(=O)CN(C)C(=O)c2cn(-c3ccccc3)nc2-c2cccnc2)cc1`, with “inactive”.

The record behind these values is PubChem BioAssay (NCATS).
